# Test results: PubChem BioAssay AID1159580 (chemical genetic matrix, 2015)
# Out of some 5,500 compounds screened, about 2,000 (36%) were called active. About 18% were inconclusive and are not listed. The list shows a part of the results. Unmarked numbers belong to inactive results. Cut-off read from the data, not from the text of the source: active = normalized growth mostly below about 0.91 (no sharp cut-off); inconclusive = no clear call, values can overlap the other calls; inactive = mostly above about 0.92.
# Test: chemical genetic growth profiling, strain panel (AID 1159580);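 note: tested at 20 µM; growth read once vehicle control cultures reached saturation at 30 °C; 1 = growth at the plate median or of vehicle wells; lower values mean less growth of the strain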
# Conditions: S. cerevisiae deletion strains, growth OD
# [1] = locus YDL101C, strain DUN1, active compounds read low
# [2] = locus YHR030C, strain SLT2, active compounds read low
structure (smiles),measurement,setting,value
CN(C)/C=C1/C(=O)NN=C1CSc1ccccn1,normalized growth,"locus YAL013W, strain DEP1, active compounds read low",1
same,normalized growth,"locus YBR229C, strain ROT2, active compounds read low",0.999
same,normalized growth,"locus YCL061C, strain MRC1, active compounds read low",1.03
same,normalized growth,[1],1.03
same,normalized growth,"locus YDR150W, strain NUM1, active compounds read low",1.04
same,normalized growth,"locus YEL061C, strain CIN8, active compounds read low",0.999
same,normalized growth,"locus YGR078C, strain PAC10, active compounds read low",1.02
same,normalized growth,[2],1.09
same,normalized growth,"locus YHR087W, strain rtc3, active compounds read low",0.948
same,normalized growth,"locus YJR043C, strain POL32, active compounds read low",1.02
same,normalized growth,"locus YJR075W, strain HOC1, active compounds read low",1.01
same,normalized growth,"locus YKL190W, strain CNB1, active compounds read low",1.02
same,normalized growth,"locus YLR039C, strain RIC1, active compounds read low",1.11
same,normalized growth,"locus YLR058C, strain SHM2 (second series), active compounds read low",0.974
same,normalized growth,"locus YLR085C, strain ARP6, active compounds read low",1.05
same,normalized growth,"locus YLR262C, strain YPT6, active compounds read low",1.02
same,normalized growth,"locus YML094W, strain GIM5, active compounds read low",1.01
same,normalized growth,"locus YMR219W, strain ESC1, active compounds read low",0.982
same,normalized growth,"locus YMR263W, strain SAP30, active compounds read low",1.01
same,normalized growth,"locus YMR307W, strain GAS1, active compounds read low",1.07
same,normalized growth,"locus YNL153C, strain GIM3, active compounds read low",1.03
same,normalized growth,"locus YNL298W, strain CLA4 (second series), active compounds read low",1.04
same,normalized growth,"locus YNL322C, strain KRE1, active compounds read low",0.985
same,normalized growth,"locus YNR030W, strain Alg12, active compounds read low",1.01
same,normalized growth,"locus YPL055C, strain LGE1, active compounds read low",0.972
same,normalized growth,"locus YPL241C, strain CIN2, active compounds read low",1
same,normalized growth,"locus YPR135W, strain CTF4, active compounds read low",1.09
O=C(Nc1cc2c(s1)-c1cc(Cl)ccc1SC2)Oc1ccccc1,normalized growth,"locus YAR019C, strain CDC15, active compounds read low",0.977
same,normalized growth,"locus YBL105C, strain PKC1, active compounds read low",1.01
same,normalized growth,"locus YBR135W, strain CKS1, active compounds read low",1.01
same,normalized growth,"locus YBR136W, strain MEC1, active compounds read low",0.995
same,normalized growth,"locus YBR160W, strain CDC28, active compounds read low",0.99
same,normalized growth,"locus YDL017W, strain CDC7, active compounds read low",1.01
same,normalized growth,"locus YDL028C, strain MPS1, active compounds read low",0.984
same,normalized growth,[1],0.989
same,normalized growth,"locus YDL108W, strain KIN28, active compounds read low",0.986
same,normalized growth,"locus YDL132W, strain cdc53, active compounds read low",1
same,normalized growth,"locus YDL214C, strain PRR2, active compounds read low",0.928
same,normalized growth,"locus YDR052C, strain DBF4, active compounds read low",0.997
same,normalized growth,"locus YDR054C, strain cdc34, active compounds read low",0.999
same,normalized growth,"locus YDR226W, strain ADK1, active compounds read low",1
same,normalized growth,"locus YDR477W, strain SNF1, active compounds read low",0.964
same,normalized growth,"locus YER123W, strain YCK3, active compounds read low",0.936
same,normalized growth,"locus YER133W, strain GLC7, active compounds read low",0.972
same,normalized growth,"locus YFL009W, strain cdc4, active compounds read low",0.997
same,normalized growth,"locus YFL029C, strain CAK1, active compounds read low",0.978
same,normalized growth,"locus YFR003C, strain YPI1, active compounds read low",0.998
same,normalized growth,"locus YFR019W, strain FAB1, active compounds read low",0.927
same,normalized growth,"locus YFR028C, strain CDC14, active compounds read low",1
same,normalized growth,"locus YGR040W, strain KSS1, active compounds read low",0.97
same,normalized growth,"locus YGR052W, strain FMP48, active compounds read low",1.01
same,normalized growth,"locus YGR092W, strain DBF2, active compounds read low",0.966
same,normalized growth,[2],0.911
same,normalized growth,"locus YHR079C, strain IRE1, active compounds read low",0.939
same,normalized growth,"locus YHR082C, strain KSP1, active compounds read low",0.962
same,normalized growth,"locus YHR205W, strain SCH9, active compounds read low",0.914
same,normalized growth,"locus YIL147C, strain SLN1, active compounds read low",0.994
same,normalized growth,"locus YJL095W, strain BCK1, active compounds read low",0.927
same,normalized growth,"locus YJL128C, strain PBS2, active compounds read low",1.02
same,normalized growth,"locus YJL157C, strain FAR1, active compounds read low",0.959
same,normalized growth,"locus YJR016C, strain ILV3, active compounds read low",0.999
same,normalized growth,"locus YJR066W, strain TOR1 (second series), active compounds read low",0.946
same,normalized growth,"locus YJR066W, strain TOR1, active compounds read low",0.951
same,normalized growth,"locus YKL048C, strain ELM1, active compounds read low",0.98
same,normalized growth,"locus YKL067W, strain YNK1, active compounds read low",0.946
same,normalized growth,"locus YKL101W, strain HSL1, active compounds read low",0.953
same,normalized growth,"locus YKL193C, strain SDS22, active compounds read low",1.01
same,normalized growth,"locus YKL203C, strain TOR2, active compounds read low",1.01
same,normalized growth,"locus YLR113W, strain HOG1, active compounds read low",0.849 (active)
same,normalized growth,"locus YLR133W, strain CKI1, active compounds read low",0.938
same,normalized growth,"locus YLR403W, strain SFP1, active compounds read low",0.946
same,normalized growth,"locus YML070W, strain DAK1, active compounds read low",0.957
same,normalized growth,"locus YMR001C, strain CDC5, active compounds read low",1
same,normalized growth,"locus YMR205C, strain PFK2 (second series), active compounds read low",0.966
same,normalized growth,"locus YMR277W, strain FCP1, active compounds read low",0.999
same,normalized growth,"locus YNL006W, strain LST8, active compounds read low",0.99
same,normalized growth,"locus YNL020C, strain ARK1, active compounds read low",0.938
same,normalized growth,"locus YNL161W, strain CBK1, active compounds read low",0.993
same,normalized growth,"locus YNL183C, strain NPR1, active compounds read low",0.941
same,normalized growth,"locus YNL207W, strain RIO2, active compounds read low",0.997
same,normalized growth,"locus YNL222W, strain SSU72, active compounds read low",1.01
same,normalized growth,"locus YNL307C, strain MCK1 (second series), active compounds read low",0.949
same,normalized growth,"locus YOL078W, strain AVO1, active compounds read low",1
same,normalized growth,"locus YOL136C, strain PFK27, active compounds read low",0.914
same,normalized growth,"locus YOR061W, strain CKA2, active compounds read low",0.934
same,normalized growth,"locus YOR119C, strain RIO1, active compounds read low",0.988
same,normalized growth,"locus YOR231W, strain MKK1, active compounds read low",0.949
same,normalized growth,"locus YOR329C, strain SCD5, active compounds read low",1
same,normalized growth,"locus YPL031C, strain PHO85, active compounds read low",0.963
same,normalized growth,"locus YPL153C, strain RAD53, active compounds read low",0.968
same,normalized growth,"locus YPL204W, strain HRR25, active compounds read low",0.959
same,normalized growth,"locus YPL209C, strain IPL1, active compounds read low",1
same,normalized growth,"locus YPL256C, strain CLN2, active compounds read low",0.912
same,normalized growth,"locus YPR025C, strain CCL1, active compounds read low",1.01
same,normalized growth,"locus YPR106W, strain ISR1, active compounds read low",0.997
same,normalized growth,"locus YPR111W, strain DBF20, active compounds read low",1.01
same,normalized growth,"strain NNK1, active compounds read low",1
same,normalized growth,"strain TSCII, active compounds read low",1
